Test results reported in PubChem BioAssay (EPA / NIEHS).
Records with an inconclusive call do not appear. Calls of active or inactive are those of the source. The calls were made as follows: active = hit-call score of the fitted dose curve at least 0.9, where 1 is the maximum; inconclusive = response in the unintended direction; inactive = score below 0.9.

Experiments:
Caspase-1 (Homo sapiens) = Caspase-1 (Homo sapiens) (UniProt P29466); test: NVS_ENZ_hCASP1: NovaScreen (NVS) Enzymatic Assay for human Caspase 1 (CASP1) (AID 2283132)
Chain of Caspase-1 (Homo sapiens) (P29466 whole entry, looked up): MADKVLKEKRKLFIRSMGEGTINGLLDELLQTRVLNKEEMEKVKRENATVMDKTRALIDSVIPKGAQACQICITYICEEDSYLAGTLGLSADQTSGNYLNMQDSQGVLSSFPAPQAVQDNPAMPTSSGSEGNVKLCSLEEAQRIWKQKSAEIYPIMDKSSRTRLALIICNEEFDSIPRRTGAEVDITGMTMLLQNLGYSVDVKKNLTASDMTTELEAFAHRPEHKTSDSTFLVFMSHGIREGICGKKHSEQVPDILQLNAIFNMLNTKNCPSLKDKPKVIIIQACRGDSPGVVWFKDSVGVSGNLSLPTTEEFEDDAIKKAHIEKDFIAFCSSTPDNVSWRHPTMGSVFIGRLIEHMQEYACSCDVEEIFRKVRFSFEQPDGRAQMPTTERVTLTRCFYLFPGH
Description: NVS_ENZ_hCASP1 is a biochemical, single-readout assay that uses extracted gene-proteins from E. coli in a cell-free assay. Measurements were taken 1 hour after chemical dosing in a 96-well plate.NVS_ENZ_hCASP1 is one of one assay component(s) measured or calculated from the NVS_ENZ_hCASP1 assay. It is designed to make measurements of enzyme activity, a form of enzyme reporter, as detected with fluorescence intensity signals by Fluorescence technology.Data from the assay component NVS_ENZ_hCASP1 was analyzed into 1 assay endpoint. This assay endpoint, NVS_ENZ_hCASP1, was analyzed in the positive analysis fitting direction relative to DMSO as the negative control and baseline of activity. […] Furthermore, this assay endpoint can be referred to as a primary readout, because this assay has produced multiple assay endpoints where this one serves a enzymatic activity function. […]
Binding assays used specific radioligands (tritiated, iodinated) with non-radioactive competitive displacement ligands in agonist or antagonist protocols (as indicated) and various reference compounds and inhibitors to titrate specific binding to receptors and transporters. Most enzyme assays (CYPs, kinases, phosphatases, proteases, HDACs) used recombinant protein and specific substrates (fluorescence mostly, some colorimetric and radioactive) and inhibitors, followed by a biochemical separation of substrate and product. […]

[1] = molecular target: human Caspase 10 (CASP10), CASP10 (gene 843) (UniProt Q92851); test: NVS_ENZ_hCASP10: NovaScreen (NVS) Enzymatic Assay for human Caspase 10 (CASP10) (AID 2283133)
Chain of human Caspase 10 (CASP10), CASP10 (gene 843) (Q92851 whole entry, looked up): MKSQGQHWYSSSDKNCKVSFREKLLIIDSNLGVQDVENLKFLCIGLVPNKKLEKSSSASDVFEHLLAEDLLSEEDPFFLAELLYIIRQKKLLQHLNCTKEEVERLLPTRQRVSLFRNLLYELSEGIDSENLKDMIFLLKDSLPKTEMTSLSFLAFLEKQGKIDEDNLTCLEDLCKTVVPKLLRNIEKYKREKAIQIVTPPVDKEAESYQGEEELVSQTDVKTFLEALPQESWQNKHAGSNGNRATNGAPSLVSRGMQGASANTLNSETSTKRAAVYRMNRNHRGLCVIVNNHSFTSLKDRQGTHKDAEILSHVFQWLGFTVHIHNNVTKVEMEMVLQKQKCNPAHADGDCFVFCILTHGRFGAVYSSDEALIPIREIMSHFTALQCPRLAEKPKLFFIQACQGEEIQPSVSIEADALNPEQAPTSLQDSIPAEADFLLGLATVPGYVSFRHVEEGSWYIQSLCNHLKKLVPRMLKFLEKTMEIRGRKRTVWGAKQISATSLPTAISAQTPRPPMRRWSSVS
Description: NVS_ENZ_hCASP10 is a biochemical, single-readout assay that uses extracted gene-proteins from E. coli in a cell-free assay. Measurements were taken 1 hour after chemical dosing in a 96-well plate.NVS_ENZ_hCASP10 is one of one assay component(s) measured or calculated from the NVS_ENZ_hCASP10 assay. It is designed to make measurements of enzyme activity, a form of enzyme reporter, as detected with fluorescence intensity signals by Fluorescence technology.Data from the assay component NVS_ENZ_hCASP10 was analyzed into 1 assay endpoint. This assay endpoint, NVS_ENZ_hCASP10, was analyzed in the positive analysis fitting direction relative to DMSO as the negative control and baseline of activity. Using a type of enzyme reporter, loss-of-signal activity can be used to understand changes in the enzymatic activity as they relate to the gene CASP10. Furthermore, this assay endpoint can be referred to as a primary readout, because this assay has produced multiple assay endpoints where this one serves a enzymatic activity function. To generalize the intended target to other relatable targets, this assay endpoint is annotated to the protease intended target family, where the subfamily is cysteine protease. […]

[2] = molecular target: human AKT serine/threonine Kinase 2 (AKT2), AKT2 (gene 208) (UniProt P31751); test: NVS_ENZ_hAKT2: NovaScreen (NVS) Enzymatic Assay for human AKT serine/threonine Kinase 2 (AKT2) (AID 2283141)
Chain of human AKT serine/threonine Kinase 2 (AKT2), AKT2 (gene 208) (P31751 whole entry, looked up): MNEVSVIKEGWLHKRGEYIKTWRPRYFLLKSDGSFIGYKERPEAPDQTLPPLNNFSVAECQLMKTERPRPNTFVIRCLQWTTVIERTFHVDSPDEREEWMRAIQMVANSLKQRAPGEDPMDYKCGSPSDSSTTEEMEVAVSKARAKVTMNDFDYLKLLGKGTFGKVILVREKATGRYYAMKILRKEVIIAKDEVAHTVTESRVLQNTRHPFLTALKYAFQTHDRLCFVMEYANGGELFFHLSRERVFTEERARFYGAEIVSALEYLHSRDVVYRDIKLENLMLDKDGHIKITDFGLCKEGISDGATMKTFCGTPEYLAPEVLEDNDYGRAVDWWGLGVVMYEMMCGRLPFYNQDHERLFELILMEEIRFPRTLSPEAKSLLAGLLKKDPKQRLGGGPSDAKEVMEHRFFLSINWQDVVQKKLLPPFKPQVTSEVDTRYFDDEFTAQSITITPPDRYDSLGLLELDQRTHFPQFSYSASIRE
How it was run: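 Cell-free fluorescence/electrophoretic mobility shift readout of recombinant human AKT2 activity, 1 h after chemical dosing. Duplicate primary screen at 25 uM, then singleton concentration-response up to 50 uM; loss of signal versus DMSO baseline.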

CC(C)O.CC(C)O.OCCN(CCO)CCO.OCCN(CCO)CCO.[Ti]
AC50 (Caspase-1 (Homo sapiens)): 1.37 µM (active)
AC50 [1]: 8.59 µM (active)
AC50 [2]: 3.46 µM (active)

COc1ccccc1N
outcome [2]: inactive
